Bioassay records from PubChem BioAssay.
ALOX15 inhib: qHTS Assay for Inhibitors of 15-hLO (15-human lipoxygenase) | Potency, µM (highest dose often 57.1 µM), usual class: inhibitors | 74,000 tested, 1.4% active | purified 15hLO-1, xylenol orange hydroperoxide absorbance | AID 887, 2007; further: nearly all actives have a fitted effect of over 55% in size
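40 nM 15hLO-1 + cpd, 15 min RT; start w/ 50 uM AA (final), 6 min RT; stop/detect w/ 200 uM XO + 300 uM Fe(II) in 50 mM H2SO4, 30 min; A573/A405. Buffer 25 mM Hepes pH 7.5, 0.01% Triton X-100. No-enzyme wells as negative control.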
Luciferase inh: qHTS Assay for Inhibitors of Firefly Luciferase; Luciferin 4-monooxygenase (Photinus pyralis), P08659; purified firefly luciferase, luminescence, 8 min; Potency, µM (titrated, usually from 57.1 µM), hits mostly inhibitors; 72,000 tested, 2.2% active; AID 411, 2009; further: nearly all actives have a fitted effect of over 40% in size
Target sequence (P08659 whole entry, looked up): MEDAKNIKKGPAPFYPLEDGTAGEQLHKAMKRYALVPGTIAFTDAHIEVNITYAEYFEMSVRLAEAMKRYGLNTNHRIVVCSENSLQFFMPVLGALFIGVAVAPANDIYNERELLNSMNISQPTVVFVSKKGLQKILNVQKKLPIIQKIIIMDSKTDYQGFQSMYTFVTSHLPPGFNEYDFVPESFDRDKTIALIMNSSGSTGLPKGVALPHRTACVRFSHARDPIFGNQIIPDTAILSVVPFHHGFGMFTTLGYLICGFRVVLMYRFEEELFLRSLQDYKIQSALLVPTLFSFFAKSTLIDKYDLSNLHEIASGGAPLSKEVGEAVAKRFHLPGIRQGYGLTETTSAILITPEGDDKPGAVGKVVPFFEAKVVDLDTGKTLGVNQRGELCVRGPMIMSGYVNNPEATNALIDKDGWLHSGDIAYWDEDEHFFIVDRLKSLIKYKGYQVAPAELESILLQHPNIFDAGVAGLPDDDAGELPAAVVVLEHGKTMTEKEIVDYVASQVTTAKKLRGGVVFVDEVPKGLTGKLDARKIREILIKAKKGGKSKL
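qHTS concentration-response profiling: light output of P. pyralis luciferase with luciferin and 10 uM ATP, imidazole buffer pH 7.2. Read by luminescence after 8-min room-temperature incubation.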
Pol III holo inh: qHTS Assay for Inhibitors of DNA Polymerase III Holoenzyme System; reconstituted DNA polymerase III holoenzyme replication, biochemical; Potency, µM (top dose mostly 57.1 µM); 71,000 tested, 0.25% active; AID 603, 2007
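Reconstituted *E. coli* holoenzyme (0.35 nM Pol III, 1 nM beta, 154 nM SSB, 2 nM primase) was preincubated with compound for 15 min at RT. Synthesis on 1.4 nM ssM13Gori ran 35 min, then was stopped with PicoGreen/EDTA and read as dsDNA fluorescence.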
ERK AVP block: qHTS Assay for Inhibitors of the ERK Signaling Pathway using a Homogeneous Screening Assay. HEK293-V1b, vasopressin-stimulated pERK AlphaScreen. Potency, µM (series often up to 57.5 µM), most hits filed as inhibitors. 72,000 tested, 0.99% active; further: nearly all actives have a fitted effect of over 55% in size
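V1b-HEK293 cells; cpd 30 min 37C; 25 nM vasopressin 5 min; lyse 10 min; AlphaScreen beads 5 hr RT. Normalized to DMSO basal and 25 nM vasopressin; AC50 by Hill fit.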
Tau fil binding: qHTS Assay for Tau Filament Binding; recombinant tau filaments, thioflavin S fluorescence, 15 h; filaments grown with octadecylsulfate alongside compound; Potency, µM (doses to about 57.1 µM); 71,000 tested, 2% active;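 further: actives lower thioflavin S fluorescence by blocking filaments or displacing dye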
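Thioflavine S fluorescence (ex 450, em 510 nm) reports filaments formed from 1 uM human tau plus 30 uM ODS over 15 h at 37 C (10 mM HEPES pH 7.4, 100 mM NaCl, 5 mM DTT); compounds displacing dye or blocking filaments lower signal.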
PK Bst: Pyruvate Kinase | purified pyruvate kinase, luminescence ATP production; ribose 5-phosphate activator present at AC10 | Potency, µM | 51,000 tested, 1.2% active; in the data active means potency below about 11 µM; inconclusive means mostly about 12 µM to 25 µM;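 the screen sought inhibitors and activators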
A number is an active result; n = inactive; u = inconclusive; x = no result shown; [ ] = dose if it differs, or a comment. This is a sample that favours compounds with a hit; in the whole collection about 6% have one here. Unless noted, the call rests on the fitted dose curve; in most records, active means well fitted curve in the direction sought with a large enough effect; inconclusive means small, poorly fitted or top-dose-only effect, or another doubt; inactive means no such curve, though single readings can be large; an effect the other way counts as inactive or inconclusive.

SMILES | ALOX15 inhib | Luciferase inh | Pol III holo inh | ERK AVP block | Tau fil binding | PK Bst
Cc1c(N=Cc2nc3ccccc3[nH]2)c(=O)n(-c2ccccc2)n1C | n | 16µM | n | n | n | x
COc1ccc(C(CC(=O)NC(C)(C)C)n2cccc2)cc1 (configuration not stated) | n | n | n | n | n | n
COc1ccccc1-c1nc(N(C)Cc2ccco2)c2ccccc2n1 | n | n[2.29 µM] | n | n | 7.94µM | x
Oc1ccc(-c2[nH]ncc2-c2cccc3cccnc23)c(O)c1 | n | n | n | n | n | 5.88
Cc1ccnc(NC(=O)Nc2ccc(F)cc2)c1 | n | 10µM | n | n | n | x
COc1ccc(OC)c(C2OCCC=CC2C)c1 (configuration not stated) | n[11.4 µM] | x | x | n[11.5 µM] | x | x
O=C(COc1ccc(Cl)cc1Cl)NCc1ccncc1 | n[11.4 µM] | n | n[11.4 µM] | u | n[11.4 µM] | x
O=C(Nc1ccc2c(c1)OCO2)c1cccc(S(=O)(=O)N2CCCC2)c1 | n | n | n | 15.8µM | n | n
CCN1CCN(CCC(=O)Nc2ccccc2OC)CC1 | n | n | n | n | n | n
O=c1c(-c2ccc(F)cc2)nc2cncnc2n1Cc1ccc(F)cc1 | n | n[11.4 µM] | n | u | 13µM | x
COc1ccc(-c2noc(-c3ccco3)n2)cc1OC | n | 13µM | n | u | n | n
CC/C=C\CC[C@H](OC(=O)c1ccc(Br)cc1)C1=CCCCC1=O | n[11.4 µM] | n[11.4 µM] | x | n[11.5 µM] | x | x
O=C(Nc1cccc(OC(=O)c2ccco2)c1)c1ccco1 | n | n | n | n | n | n
CC(C)(C)n1ncc2c(=O)n(CC(=O)Nc3ccc(Cl)cc3)cnc21 | n | n | n | n | n | n
COc1cccc(-c2cn3nc4c(nc3n2)CCCC4)c1 | n | 3.2µM | n | n | n | 4.6
CC1=C(/C=C\C(=O)O)C(C)(C)CCC1 | n[11.4 µM] | n[11.4 µM] | n[11.4 µM] | n[11.5 µM] | n[11.4 µM] | x
O=C(Nc1ccc2c(c1)OCCO2)c1ccc(NC(=O)C2CCCO2)cc1 (configuration not stated) | n | 12.6µM | n | n | n | x
CCc1cc(C(=O)COc2ccccc2F)c(O)cc1O | 13µM | n | n | u | n | x
Cc1cc2ncc(-c3ccc(Cl)cc3)c(N)n2n1 | n | 13µM | n | x | n | x
CC(C)CNC1=CC(=O)CC(c2ccco2)C1 (configuration not stated) | 10µM | n | n | n | n | x
Cn1cccc1C(=O)N1CCC2(CC1)CCN(c1ccccn1)CC2 | n | n[11.4 µM] | n | u | n | x
Cc1cc(N2CCC(C)CC2)n2nc(C)c(-c3ccccc3)c2n1 | n | n | n | n | n | n
COc1ccc(OCC(=O)Nc2ccc(S(=O)(=O)N3CCCCCC3)cc2)cc1 | n | n | n | n | n | n
C[C@@H](C(=O)O)c1ccc(N2Cc3ccccc3C2=O)cc1 | n | 5µM | n | n | n | x
COCCn1c(=N)c(C(=O)NCCc2ccc(OC)cc2)cc2c(=O)n3cccc(C)c3nc21 | n | n | n | n | 2µM | n
SMILES | ALOX15 inhib | Luciferase inh | Pol III holo inh | ERK AVP block | Tau fil binding | PK Bst
FC(F)C(F)(F)C1=CC(c2cccs2)=NCCN1 | n | n | n | n | 15.8µM | n
O=c1c(-c2ccc(F)cc2)nc2cncnc2n1Cc1ccccc1 | n | n[11.4 µM] | n | n | n | x
COc1cccc(-c2cc(C(F)(F)F)n3nc(N)nc3n2)c1 | n | n | n | n | n | n
COC(=O)NC(/C(C(=O)OC)=C(\C)NCc1ccccc1)c1ccc2ccccc2c1 (configuration not stated) | u | x | x | n[11.5 µM] | x | x
Clc1ccc(CSCCc2ccncc2)cc1Cl | n[11.4 µM] | n[11.4 µM] | n[11.4 µM] | n[11.5 µM] | n[11.4 µM] | x
Cc1cc(=O)[nH]c(S/C=C/c2ccccc2)n1 | n | 16µM | n | n | n | n
Nc1cc(-c2ccncc2)c[nH]c1=O | 12.6µM | n | n | n | n | x
NC(N)=N/N=C(/c1ccccc1)c1ccc(O)cc1O | n[11.4 µM] | n[11.4 µM] | n[11.4 µM] | n[11.5 µM] | n[11.4 µM] | x
